What all share (assay): qHTS profiling for inhibitors of Plasmodium falciparum proliferation (AID 504749); further: nearly all actives have a fitted effect of over 60% in size
Settings in all cases: P. falciparum in erythrocytes, SYBR Green DNA, 72 h; series mostly up to 28.7 µM
(In general: Quantitative high-throughput screening tests each substance at several concentrations.)

Experiment [1] has as its system CP262. A digest of the protocol:
(§1)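 SYBR Green fluorescence of parasite DNA, read after lysis and overnight dark incubation, measured growth over 72 h in erythrocyte culture at 0.3% parasitemia and 2.5% hematocrit. Data normalised to DMSO and 0.29 uM artemisinin, with plate-drift correction.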

In experiment [2] the test system is CP286. A digest of the protocol: as §1
The subject of experiment [3] is CP291. The procedure, abridged:
as §1

The test system of experiment [4] is CP256. The procedure, abridged: as §1
For experiment [5], the system named is CP260. The procedure, abridged:
as §1

Experiment [6] deals with CP266. A digest of the protocol: as §1
For experiment [7], the system named is CP268. The procedure, abridged: as §1
In experiment [8] the test system is CP269. The procedure, abridged: as §1
Experiment [9] concerns CP265. A digest of the protocol:
as §1

For experiment [10], the system named is CP297. The procedure, abridged:
as §1

The structures appear in SMILES notation. Records with an inconclusive call do not appear. The source made the active and inactive calls. The call rests on the fitted dose curve; in most records, active means well fitted inhibition curve with a large enough effect; inconclusive means small, poorly fitted or top-dose-only effect; inactive means flat fitted curve, though single readings scatter.
Potency means the concentration at half of the fitted maximal effect.

Consider `CN1CCC(Nc2ncc3ncnc(Nc4ccc(F)c(Cl)c4)c3n2)CC1`, for which the Potency result in experiment [1] is “inactive”. Further, the Potency in experiment [2] is 11.2 µM (active); in experiment [3] it was 15.1 µM (active).
`Nc1c2ccccc2nc2ccccc12`: the Potency was 11.2 µM (active) in experiment [4]; 7.94 µM (active) in experiment [5]; 13.5 µM (active) in experiment [6]; 13.5 µM (active) in experiment [7]; 13.5 µM (active) in experiment [8]; 5.01 µM (active) in experiment [2]. Also, the Potency entry in experiment [1] is “inactive”.
Consider `O=[N+]([O-])c1ccc(O)c2ncccc12`, for which, in experiment [1], the Potency was 12 µM (active).
On to `CCCCCCCCCCCCCC[N+](C)(C)C`, for which the Potency in [4] was 7.94 µM (active); in [5] it was 3.98 µM (active); in [1], 4.78 µM (active); in experiment [9], 8.91 µM (active); in [6] it was 10.7 µM (active); in experiment [7], 8.49 µM (active). The Potency was 5.36 µM (active) in experiment [8], 2.51 µM (active) in [2], 4.78 µM (active) in [3] and 10.7 µM (active) in [10].
`O=C(Nc1ccc(Cl)cc1)Nc1ccc(Cl)c(Cl)c1`: the Potency in experiment [4] is 2.24 µM (active); in experiment [5], 2 µM (active); in experiment [1], 5.36 µM (active); in experiment [9], 3.55 µM (active); in experiment [6], 8.49 µM (active); in experiment [7], 4.26 µM (active). For the same molecule, the Potency is 6.01 µM (active) in [8], 2.24 µM (active) in [2], 4.78 µM (active) in [3] and 7.57 µM (active) in experiment [10].
Consider `CCCCCCCCCCCCCCCC[n+]1ccccc1`, for which the Potency in experiment [4] is 8.91 µM (active); in experiment [5] it was 3.98 µM (active); in experiment [1], 3.38 µM (active); in [9] it was 8.91 µM (active); in experiment [6], 13.5 µM (active); in [7] it was 9.53 µM (active). For the same molecule, the Potency was 5.36 µM (active) in experiment [8], 2.51 µM (active) in experiment [2], 6.01 µM (active) in experiment [3] and 5.36 µM (active) in experiment [10].
Turning to `O=S(=O)(O)c1ccc2nc(-c3ccccc3)[nH]c2c1`, the Potency entry in [4], in experiment [5], in [1], in experiment [9], in [6] and in experiment [7] was “inactive” throughout. Besides, the Potency result in [8], in [2], in experiment [3] and in experiment [10] was “inactive” each time.
As to `CN1CCCN(C(c2ccccc2)c2ccc(Cl)cc2)CC1` (stereo unspecified), the Potency in experiment [4] is 10 µM (active); in experiment [5] it was 10 µM (active); in experiment [9] it was 5.01 µM (active); in experiment [2], 11.2 µM (active). Besides, the Potency entry in [1] is “inactive”.
As to `CCCCCCCCCCCCCCCC[N+](C)(C)Cc1ccccc1`, the Potency in experiment [4] was 3.98 µM (active); in experiment [5], 2 µM (active); in experiment [1], 4.78 µM (active); in [9], 3.98 µM (active); in experiment [6] it was 9.53 µM (active); in experiment [7], 12 µM (active). Also, the Potency in experiment [8] was 7.57 µM (active); in experiment [2] it was 2.82 µM (active); in experiment [3], 15.1 µM (active); in experiment [10], 13.5 µM (active).
As to `CC(NCCC(c1ccccc1)c1ccccc1)c1ccccc1` (stereo unspecified), the Potency in experiment [4] was 12.6 µM (active); in [5], 10 µM (active); in [7] it was 13.5 µM (active); in experiment [8], 16.9 µM (active); in experiment [2], 3.98 µM (active); in experiment [3], 13.5 µM (active). Also, in experiment [1], the Potency entry is “inactive”.
Turning to `Nc1ncnc2nc[nH]c12`, the Potency entry in experiment [4], in experiment [5], in experiment [1], in experiment [9], in experiment [6] and in experiment [7] was “inactive” each time. Moreover, the Potency result in experiment [8], in experiment [2], in experiment [3] and in experiment [10] was “inactive” in each case.
On to `Nc1ccc2cc3ccc(N)cc3nc2c1`, for which the Potency in experiment [5] is 8.91 µM (active); in experiment [2] it was 3.55 µM (active). For the same molecule, the Potency result in experiment [1] was “inactive”.
